# Data as given in PubChem BioAssay (NCI).
# Compounds without any hit were thinned out: in the full panel of roughly 79,000, 15% have a hit. Values without a mark were called inactive. The source made the active and inactive calls. Rule as the data show it: active = growth inhibition above about 70%; inactive = the rest.
# Columns and labels:
# [1] = NCI Yeast Anticancer Drug Screen. Data for the mlh1 strain (AID 171);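 also: 0% = growth of vehicle-treated control cultures of the same strain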; conditions: S. cerevisiae mlh1 strain growth inhibition, hits give high values
# Outline: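 Yeast carrying a defined genetic alteration in DNA damage repair or cell cycle control were exposed to test compounds. Growth inhibition was measured relative to vehicle-treated controls.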
# [2] = NCI Yeast Anticancer Drug Screen. Data for the mlh1 rad18 strain (AID 175); conditions: S. cerevisiae mlh1 rad18 strain growth inhibition, hits give high values
# Outline: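 Growth inhibition of the yeast strain was measured after compound exposure and expressed relative to vehicle-treated controls. The strain carries defined defects in DNA damage repair.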
# [3] = NCI Yeast Anticancer Drug Screen. Data for the rad52 strain (AID 147);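 also: 0% = growth of vehicle-treated control cultures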; conditions: S. cerevisiae rad52 mutant growth inhibition, hits give high values
# Outline: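 Yeast strain carrying a DNA damage repair alteration was exposed to test compounds. Growth inhibition was measured relative to vehicle-treated controls.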
# [4] = NCI Yeast Anticancer Drug Screen. Data for the wt1 strain (AID 149);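 also: 0% = growth of vehicle-treated wt1 cultures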; conditions: S. cerevisiae wt1 strain (SPY 50644) growth inhibition, hits give high values
# Outline: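 Measured: growth of wt1 yeast under compound versus vehicle treatment, reported as inhibition.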
# [5] = NCI Yeast Anticancer Drug Screen. Data for the rad50EPP+ strain (AID 151);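 also: 0% = growth of vehicle-treated control cultures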; conditions: S. cerevisiae rad50 mutant strain, hits give high values
# Outline: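 Yeast strain carrying rad50 alteration (rad50EPP+) exposed to compounds; growth inhibition measured relative to vehicle-treated controls.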
# [6] = NCI Yeast Anticancer Drug Screen. Data for the rad50 strain (AID 155);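 also: 0% = growth of vehicle-only cultures of the same strain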; conditions: S. cerevisiae rad50 strain growth inhibition, hits give high values
# Outline: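 Growth of the mutant yeast was measured after compound exposure and referenced to vehicle-treated cultures.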
# [7] = NCI Yeast Anticancer Drug Screen. Data for the mec2-1 strain (AID 157); conditions: S. cerevisiae mec2-1 strain, hits give high values
# Outline: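 mec2-1 yeast strain, carrying an alteration in DNA damage repair or cell cycle control, was exposed to compounds; growth inhibition was measured relative to vehicle-treated controls.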
# [8] = NCI Yeast Anticancer Drug Screen. Data for the rad14 strain (AID 159);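 also: 0% = growth of vehicle-treated control cultures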; conditions: S. cerevisiae rad14 strain growth inhibition, hits give high values
# Outline: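 Here, inhibition of yeast growth was measured after compound exposure, using a strain with a genetic defect in DNA damage repair and vehicle-treated cultures as the reference.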
# [9] = NCI Yeast Anticancer Drug Screen. Data for the sgs1 mgt1 strain (AID 161);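 also: 0% = growth of cultures given vehicle only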; conditions: S. cerevisiae sgs1 mgt1 strain, hits give high values
# Outline: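 Growth of a repair-deficient yeast mutant was monitored after compound treatment and expressed as inhibition relative to vehicle-treated cultures.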
# [10] = NCI Yeast Anticancer Drug Screen. Data for the CLN2oe strain (AID 163);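 also: 0% = growth of vehicle-only control cultures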; conditions: S. cerevisiae CLN2oe strain, hits give high values
# Outline: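 Yeast cells carrying a defined cell-cycle control alteration were exposed to test compounds. Growth inhibition was scored against vehicle-treated control cultures.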
# [11] = NCI Yeast Anticancer Drug Screen. Data for the cln2 rad14 strain (AID 165);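 also: 0% = growth equal to vehicle treated cultures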; conditions: S. cerevisiae cln2 rad14 strain, hits give high values
# Outline: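 Yeast carrying cln2 and rad14 alterations (cell cycle control and DNA damage repair) were exposed to compounds. Growth inhibition was measured against vehicle-treated controls.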
# [12] = NCI Yeast Anticancer Drug Screen. Data for the bub3 strain (AID 167); conditions: S. cerevisiae bub3 mutant strain, hits give high values
# Outline: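 Whole-cell yeast assay. The mutant strain was incubated with compounds, and growth inhibition was determined by comparison with vehicle-treated cells.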
# [13] = NCI Yeast Anticancer Drug Screen. Data for the wt2 strain (AID 169);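 also: 0% = growth of vehicle-treated yeast cultures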; conditions: S. cerevisiae wt2 strain growth inhibition, hits give high values
# Outline: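 Yeast cells were exposed to test compounds, and growth inhibition was measured relative to vehicle-treated controls.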
# [14] = NCI Yeast Anticancer Drug Screen. Data for the sgs1 strain (AID 173);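 also: 0% = growth of vehicle-only control cultures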; conditions: S. cerevisiae sgs1 mutant, hits give high values
# Outline: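 Yeast mutant strains carrying defined defects in DNA damage repair or cell cycle control were exposed to test compounds. Growth inhibition was scored against vehicle-treated controls.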
# [15] = NCI Yeast Anticancer Drug Screen. Data for the rad18 strain (AID 177); conditions: S. cerevisiae rad18 mutant growth inhibition, hits give high values
# Outline: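 Yeast carrying a defined DNA damage repair alteration were exposed to compounds. Growth inhibition was expressed relative to vehicle-treated controls.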
# [16] = at 5.0 µM (retest, dose inferred, filed as 0.5)
# [17] = at 50.0 µM (retest, dose inferred, filed as 5.0)
smiles,measurement,setting,value
CN(C)Cc1cccc(CN(C)C)[c]1[Sn]([Br])([c]1ccccc1)[c]1ccccc1,growth inhibition,[1]; at 1.2 µM,-2%
same,growth inhibition,[1]; at 3.7 µM,23%
same,growth inhibition,[1]; at 11.0 µM,37%
same,growth inhibition,[1]; at 33.0 µM,60%
same,growth inhibition,[1]; at 100.0 µM,96% (active)
same,growth inhibition,[2]; [16],44%
same,growth inhibition,[2]; [17],98% (active)
same,growth inhibition,[2]; at 50.0 µM,90.7% (active)
N#Cc1sc2c(c1OC(=O)c1ccco1)c(=O)n(-c1ccccc1)c(=S)n2-c1ccccc1,growth inhibition,[3]; at 1.2 µM,0%
same,growth inhibition,[3]; at 3.7 µM,1%
same,growth inhibition,[3]; at 11.0 µM,-1%
same,growth inhibition,[3]; at 33.0 µM,0%
same,growth inhibition,[3]; at 100.0 µM,0%
same,growth inhibition,[4]; at 1.2 µM,-3%
same,growth inhibition,[4]; at 3.7 µM,-4%
same,growth inhibition,[4]; at 11.0 µM,-1%
same,growth inhibition,[4]; at 33.0 µM,-1%
same,growth inhibition,[4]; at 100.0 µM,0%
same,growth inhibition,[5]; at 1.2 µM,9%
same,growth inhibition,[5]; at 3.7 µM,6%
same,growth inhibition,[5]; at 11.0 µM,11%
same,growth inhibition,[5]; at 33.0 µM,8%
same,growth inhibition,[5]; at 100.0 µM,5%
same,growth inhibition,[6]; at 1.2 µM,0%
same,growth inhibition,[6]; at 3.7 µM,2%
same,growth inhibition,[6]; [16],3%
same,growth inhibition,[6]; at 11.0 µM,1%
same,growth inhibition,[6]; at 33.0 µM,0%
same,growth inhibition,[6]; [17],94% (active)
same,growth inhibition,[6]; at 50.0 µM,94.6% (active)
same,growth inhibition,[6]; at 100.0 µM,-1%
same,growth inhibition,[7]; at 1.2 µM,-1%
same,growth inhibition,[7]; at 3.7 µM,-1%
same,growth inhibition,[7]; [16],7%
same,growth inhibition,[7]; at 11.0 µM,-2%
same,growth inhibition,[7]; at 33.0 µM,-6%
same,growth inhibition,[7]; [17],82% (active)
same,growth inhibition,[7]; at 50.0 µM,95% (active)
same,growth inhibition,[7]; at 100.0 µM,0%
same,growth inhibition,[8]; at 1.2 µM,1%
same,growth inhibition,[8]; at 3.7 µM,1%
same,growth inhibition,[8]; at 11.0 µM,3%
same,growth inhibition,[8]; at 33.0 µM,2%
same,growth inhibition,[8]; at 100.0 µM,-2%
same,growth inhibition,[9]; [16],0%
same,growth inhibition,[9]; [17],95% (active)
same,growth inhibition,[9]; at 50.0 µM,95.7% (active)
same,growth inhibition,[10]; at 1.2 µM,-2%
same,growth inhibition,[10]; at 3.7 µM,-1%
same,growth inhibition,[10]; at 11.0 µM,4%
same,growth inhibition,[10]; at 33.0 µM,-1%
same,growth inhibition,[10]; at 100.0 µM,-6%
same,growth inhibition,[11]; [16],23%
same,growth inhibition,[11]; [17],91% (active)
same,growth inhibition,[11]; at 50.0 µM,94% (active)
same,growth inhibition,[12]; at 1.2 µM,0%
same,growth inhibition,[12]; at 3.7 µM,-4%
same,growth inhibition,[12]; [16],13%
same,growth inhibition,[12]; at 11.0 µM,-3%
same,growth inhibition,[12]; at 33.0 µM,0%
same,growth inhibition,[12]; [17],91% (active)
same,growth inhibition,[12]; at 50.0 µM,95.4% (active)
same,growth inhibition,[12]; at 100.0 µM,-6%
same,growth inhibition,[13]; at 1.2 µM,-1%
same,growth inhibition,[13]; at 3.7 µM,-1%
same,growth inhibition,[13]; at 11.0 µM,-2%
same,growth inhibition,[13]; at 33.0 µM,-9%
same,growth inhibition,[13]; at 100.0 µM,3%
same,growth inhibition,[1]; at 1.2 µM,-4%
same,growth inhibition,[1]; at 3.7 µM,-2%
same,growth inhibition,[1]; at 11.0 µM,-2%
same,growth inhibition,[1]; at 33.0 µM,-5%
same,growth inhibition,[1]; at 100.0 µM,-3%
same,growth inhibition,[14]; at 1.2 µM,0%
same,growth inhibition,[14]; at 3.7 µM,1%
same,growth inhibition,[14]; at 11.0 µM,0%
same,growth inhibition,[14]; at 33.0 µM,1%
same,growth inhibition,[14]; at 100.0 µM,0%
same,growth inhibition,[2]; [16],59%
same,growth inhibition,[2]; [17],94% (active)
same,growth inhibition,[2]; at 50.0 µM,95.2% (active)
same,growth inhibition,[15]; at 1.2 µM,0%
same,growth inhibition,[15]; at 3.7 µM,1%
same,growth inhibition,[15]; at 11.0 µM,-17%
same,growth inhibition,[15]; at 33.0 µM,2%
same,growth inhibition,[15]; at 100.0 µM,-1%
CC(=O)Oc1ccc(N2C(=O)C3c4[nH]c5ccccc5c4C4CCC(C(C)(C)C)CC4C3C2=O)cc1 (centres undefined),growth inhibition,[3]; at 1.2 µM,7%
same,growth inhibition,[3]; at 3.7 µM,87% (active)
same,growth inhibition,[3]; at 11.0 µM,96% (active)
same,growth inhibition,[3]; at 33.0 µM,96% (active)
same,growth inhibition,[3]; at 100.0 µM,90% (active)
same,growth inhibition,[4]; at 1.2 µM,15%
same,growth inhibition,[4]; at 3.7 µM,64%
same,growth inhibition,[4]; at 11.0 µM,98% (active)
same,growth inhibition,[4]; at 33.0 µM,95% (active)
same,growth inhibition,[4]; at 100.0 µM,95% (active)
same,growth inhibition,[5]; at 1.2 µM,-23%
same,growth inhibition,[5]; at 3.7 µM,-26%
same,growth inhibition,[5]; at 11.0 µM,-26%
same,growth inhibition,[5]; at 33.0 µM,-6%
same,growth inhibition,[5]; at 100.0 µM,6%
same,growth inhibition,[6]; at 1.2 µM,-14%
same,growth inhibition,[6]; at 3.7 µM,91% (active)
same,growth inhibition,[6]; [16],98% (active)
same,growth inhibition,[6]; at 11.0 µM,96% (active)
same,growth inhibition,[6]; at 33.0 µM,95% (active)
same,growth inhibition,[6]; [17],98% (active)
same,growth inhibition,[6]; at 50.0 µM,98.5% (active)
same,growth inhibition,[6]; at 100.0 µM,92% (active)
same,growth inhibition,[7]; at 1.2 µM,-4%
same,growth inhibition,[7]; at 3.7 µM,71% (active)
same,growth inhibition,[7]; [16],99% (active)
same,growth inhibition,[7]; at 11.0 µM,98% (active)
same,growth inhibition,[7]; at 33.0 µM,98% (active)
same,growth inhibition,[7]; [17],98% (active)
same,growth inhibition,[7]; at 50.0 µM,98.5% (active)
same,growth inhibition,[7]; at 100.0 µM,95% (active)
same,growth inhibition,[8]; at 1.2 µM,-15%
same,growth inhibition,[8]; at 3.7 µM,18%
same,growth inhibition,[8]; at 11.0 µM,97% (active)
same,growth inhibition,[8]; at 33.0 µM,97% (active)
same,growth inhibition,[8]; at 100.0 µM,95% (active)
same,growth inhibition,[9]; [16],98% (active)
same,growth inhibition,[9]; [17],98% (active)
same,growth inhibition,[9]; at 50.0 µM,98.5% (active)
same,growth inhibition,[10]; at 1.2 µM,16%
same,growth inhibition,[10]; at 3.7 µM,92% (active)
same,growth inhibition,[10]; at 11.0 µM,98% (active)
same,growth inhibition,[10]; at 33.0 µM,97% (active)
same,growth inhibition,[10]; at 100.0 µM,97% (active)
same,growth inhibition,[11]; [16],83% (active)
same,growth inhibition,[11]; [17],98% (active)
same,growth inhibition,[11]; at 50.0 µM,98.6% (active)
same,growth inhibition,[12]; at 1.2 µM,-28%
same,growth inhibition,[12]; at 3.7 µM,64%
same,growth inhibition,[12]; [16],98% (active)
same,growth inhibition,[12]; at 11.0 µM,97% (active)
same,growth inhibition,[12]; at 33.0 µM,96% (active)
same,growth inhibition,[12]; [17],98% (active)
same,growth inhibition,[12]; at 50.0 µM,98.5% (active)
same,growth inhibition,[12]; at 100.0 µM,94% (active)
same,growth inhibition,[13]; at 1.2 µM,-4%
same,growth inhibition,[13]; at 3.7 µM,25%
same,growth inhibition,[13]; at 11.0 µM,98% (active)
same,growth inhibition,[13]; at 33.0 µM,98% (active)
same,growth inhibition,[13]; at 100.0 µM,96% (active)
same,growth inhibition,[1]; at 1.2 µM,-15%
same,growth inhibition,[1]; at 3.7 µM,36%
same,growth inhibition,[1]; at 11.0 µM,98% (active)
same,growth inhibition,[1]; at 33.0 µM,97% (active)
same,growth inhibition,[1]; at 100.0 µM,94% (active)
same,growth inhibition,[14]; at 1.2 µM,-7%
same,growth inhibition,[14]; at 3.7 µM,52%
same,growth inhibition,[14]; at 11.0 µM,97% (active)
same,growth inhibition,[14]; at 33.0 µM,97% (active)
same,growth inhibition,[14]; at 100.0 µM,94% (active)
same,growth inhibition,[2]; [16],98% (active)
same,growth inhibition,[2]; [17],98% (active)
same,growth inhibition,[2]; at 50.0 µM,98% (active)
same,growth inhibition,[15]; at 1.2 µM,13%
same,growth inhibition,[15]; at 3.7 µM,82% (active)
same,growth inhibition,[15]; at 11.0 µM,96% (active)
same,growth inhibition,[15]; at 33.0 µM,95% (active)
same,growth inhibition,[15]; at 100.0 µM,93% (active)
